# Test results published in publication PMC7862700, “An all-to-all approach to the identification of sequence-specific readers for epigenetic DNA modifications on cytosine”.
# What was measured:
# Test in all cases: DAPPL (digital affinity profiling via proximity ligation, sequencing); 10 mM Tris-HCl pH 7.5, 50 mM NaCl, 1 mM DTT, 4% glycerol, room temperature, 30 min; GST-TFs on glutathione beads, 16-mer random dsDNA library, 0.1% formaldehyde crosslink after washing; high values mean tight binding
# Details in all cases: protein: recombinant; tags: N-terminal GST; dsDNA, one strand shown
# [1] = target: T1, FLI1 (Homo sapiens, UniProt Q01543 1-452)
# T1 sequence: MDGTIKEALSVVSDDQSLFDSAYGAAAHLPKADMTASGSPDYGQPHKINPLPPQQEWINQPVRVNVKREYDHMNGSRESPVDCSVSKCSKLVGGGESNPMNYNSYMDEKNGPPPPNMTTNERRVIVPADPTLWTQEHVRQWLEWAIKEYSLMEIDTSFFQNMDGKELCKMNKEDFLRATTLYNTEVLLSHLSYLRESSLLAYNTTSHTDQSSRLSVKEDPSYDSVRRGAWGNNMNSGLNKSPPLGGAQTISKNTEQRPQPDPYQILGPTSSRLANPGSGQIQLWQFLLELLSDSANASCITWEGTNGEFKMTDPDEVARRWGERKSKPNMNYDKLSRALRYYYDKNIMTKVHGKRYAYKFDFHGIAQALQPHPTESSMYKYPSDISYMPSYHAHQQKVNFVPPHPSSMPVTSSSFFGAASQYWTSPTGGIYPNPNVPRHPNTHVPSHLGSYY
# In short: (§1)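 Pools were built from human transcription factors expressed in yeast as GST fusions, captured on glutathione beads and DNA-barcoded, along with a tag-only sample. Incubation with 200 nmole of a 16-mer random double-stranded DNA library lasted 30 min at room temperature in Tris/NaCl/DTT/glycerol buffer, and was followed by washing, 0.1% formaldehyde crosslinking, proximity ligation, PCR amplification and Illumina NextSeq500 sequencing. Binding signal is the quotient of each hexamer's read frequency for a factor and its frequency for the tag-only sample.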
# [2] = target: T2, ELK1 (Homo sapiens, UniProt P19419 1-428)
# T2 sequence: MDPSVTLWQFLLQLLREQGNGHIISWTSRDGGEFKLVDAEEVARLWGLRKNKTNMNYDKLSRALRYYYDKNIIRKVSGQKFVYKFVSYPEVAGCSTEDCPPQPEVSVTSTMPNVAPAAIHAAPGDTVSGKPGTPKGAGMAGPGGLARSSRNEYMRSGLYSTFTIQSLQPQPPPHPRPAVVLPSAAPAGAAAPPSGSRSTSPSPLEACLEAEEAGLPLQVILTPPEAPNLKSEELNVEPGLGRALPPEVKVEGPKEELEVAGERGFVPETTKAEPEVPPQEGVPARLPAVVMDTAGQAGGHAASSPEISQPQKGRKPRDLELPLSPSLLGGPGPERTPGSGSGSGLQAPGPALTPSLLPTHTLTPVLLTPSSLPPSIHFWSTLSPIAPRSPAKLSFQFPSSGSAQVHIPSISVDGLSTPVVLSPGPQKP
# In short: as §1
# [3] = target: T3, GABPA (Homo sapiens, UniProt Q06546 1-454)
# T3 sequence: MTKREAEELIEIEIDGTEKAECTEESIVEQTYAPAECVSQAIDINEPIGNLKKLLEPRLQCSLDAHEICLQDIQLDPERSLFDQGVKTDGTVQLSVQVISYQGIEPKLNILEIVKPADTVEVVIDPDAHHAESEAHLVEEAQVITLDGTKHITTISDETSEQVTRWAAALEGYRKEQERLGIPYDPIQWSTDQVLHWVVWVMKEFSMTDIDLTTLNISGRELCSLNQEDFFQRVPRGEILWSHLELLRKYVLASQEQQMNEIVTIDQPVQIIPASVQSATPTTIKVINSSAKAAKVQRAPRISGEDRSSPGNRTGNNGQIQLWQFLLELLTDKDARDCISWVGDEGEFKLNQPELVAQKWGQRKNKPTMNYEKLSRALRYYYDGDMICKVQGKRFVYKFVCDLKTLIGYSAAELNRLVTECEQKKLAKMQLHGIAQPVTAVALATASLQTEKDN
# In short: as §1
# [4] = target: T4, ERG (Homo sapiens, UniProt P11308 1-479)
# T4 sequence: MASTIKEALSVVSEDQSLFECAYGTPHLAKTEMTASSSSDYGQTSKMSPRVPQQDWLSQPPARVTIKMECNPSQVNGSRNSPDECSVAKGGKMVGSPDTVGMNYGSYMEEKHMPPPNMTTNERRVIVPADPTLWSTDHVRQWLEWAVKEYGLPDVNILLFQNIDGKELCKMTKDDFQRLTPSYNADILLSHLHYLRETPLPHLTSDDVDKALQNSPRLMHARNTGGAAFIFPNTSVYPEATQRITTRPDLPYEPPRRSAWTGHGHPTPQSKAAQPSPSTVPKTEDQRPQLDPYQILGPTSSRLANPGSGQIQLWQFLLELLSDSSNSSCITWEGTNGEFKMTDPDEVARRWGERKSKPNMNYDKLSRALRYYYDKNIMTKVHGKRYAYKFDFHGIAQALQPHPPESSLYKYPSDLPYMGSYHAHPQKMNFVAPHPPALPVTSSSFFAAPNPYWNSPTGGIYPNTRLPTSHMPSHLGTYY
# In short: as §1
# [5] = target: ELF1 (Homo sapiens, UniProt P32519 1-619)
# In short: as §1
# [6] = target: T5, EHF (Homo sapiens, UniProt Q9NZC4 1-300)
# T5 sequence: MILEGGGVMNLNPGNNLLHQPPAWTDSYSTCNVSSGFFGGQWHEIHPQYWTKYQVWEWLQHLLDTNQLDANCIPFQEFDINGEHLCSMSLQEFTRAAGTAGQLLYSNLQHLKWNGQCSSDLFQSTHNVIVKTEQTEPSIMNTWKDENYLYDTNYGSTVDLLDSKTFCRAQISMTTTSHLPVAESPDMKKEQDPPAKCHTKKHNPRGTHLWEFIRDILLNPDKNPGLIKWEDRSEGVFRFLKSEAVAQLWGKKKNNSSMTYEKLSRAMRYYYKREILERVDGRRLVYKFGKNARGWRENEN
# In short: as §1
# [7] = target: SPI1 (Homo sapiens, UniProt P17947 1-270)
# In short: as §1
# [8] = target: SPIB (Homo sapiens, UniProt Q01892 1-262)
# In short: as §1
# [9] = target: T6, ELK3 (Homo sapiens, UniProt P41970 1-407)
# T6 sequence: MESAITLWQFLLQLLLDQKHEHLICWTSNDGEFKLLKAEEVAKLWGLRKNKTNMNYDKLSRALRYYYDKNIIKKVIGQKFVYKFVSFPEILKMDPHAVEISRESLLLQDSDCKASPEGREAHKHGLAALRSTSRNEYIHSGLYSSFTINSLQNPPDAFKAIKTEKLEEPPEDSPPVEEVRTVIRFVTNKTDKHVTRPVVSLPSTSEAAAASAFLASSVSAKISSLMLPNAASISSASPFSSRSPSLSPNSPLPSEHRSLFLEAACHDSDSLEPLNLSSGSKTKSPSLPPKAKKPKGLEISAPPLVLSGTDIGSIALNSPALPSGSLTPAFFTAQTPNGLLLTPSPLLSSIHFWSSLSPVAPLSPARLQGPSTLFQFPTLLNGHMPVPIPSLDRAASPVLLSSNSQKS
# In short: as §1
# [10] = target: T7, FEV (Homo sapiens, UniProt Q99581 1-238)
# T7 sequence: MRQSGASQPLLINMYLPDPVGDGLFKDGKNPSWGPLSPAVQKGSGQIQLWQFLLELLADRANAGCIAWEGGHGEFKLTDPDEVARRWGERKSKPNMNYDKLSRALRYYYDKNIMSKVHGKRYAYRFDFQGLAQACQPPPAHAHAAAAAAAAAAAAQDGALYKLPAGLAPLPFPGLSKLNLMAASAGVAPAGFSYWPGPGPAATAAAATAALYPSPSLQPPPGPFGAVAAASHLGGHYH
# In short: as §1
# [11] = target: ETV5 (Homo sapiens, UniProt P41161 1-510)
# In short: as §1
# [12] = target: T8, SPIC (Homo sapiens, UniProt Q8N5J4 1-248)
# T8 sequence: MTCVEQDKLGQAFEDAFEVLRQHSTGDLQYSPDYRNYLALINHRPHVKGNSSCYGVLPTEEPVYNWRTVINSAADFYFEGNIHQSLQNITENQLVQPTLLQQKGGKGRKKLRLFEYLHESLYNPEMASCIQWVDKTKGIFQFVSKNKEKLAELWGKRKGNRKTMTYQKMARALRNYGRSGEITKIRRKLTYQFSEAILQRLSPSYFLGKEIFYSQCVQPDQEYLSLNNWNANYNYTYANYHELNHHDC
# In short: as §1
# [13] = target: ELF4 (Homo sapiens, UniProt Q99607 1-663)
# In short: as §1
# [14] = target: T9, ELK4 (Homo sapiens, UniProt P28324-2 1-405)
# T9 sequence: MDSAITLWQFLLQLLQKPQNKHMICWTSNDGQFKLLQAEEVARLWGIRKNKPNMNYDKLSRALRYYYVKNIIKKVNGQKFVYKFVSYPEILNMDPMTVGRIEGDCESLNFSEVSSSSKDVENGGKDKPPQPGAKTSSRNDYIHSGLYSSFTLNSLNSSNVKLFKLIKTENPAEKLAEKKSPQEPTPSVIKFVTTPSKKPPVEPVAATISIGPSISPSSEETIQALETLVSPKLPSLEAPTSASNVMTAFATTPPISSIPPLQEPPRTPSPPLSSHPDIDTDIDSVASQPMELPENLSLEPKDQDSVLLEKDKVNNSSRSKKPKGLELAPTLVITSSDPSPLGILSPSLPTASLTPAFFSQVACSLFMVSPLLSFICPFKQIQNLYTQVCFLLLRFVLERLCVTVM
# In short: as §1
# [15] = target: T10, ETV2 (Homo sapiens, UniProt O00321 1-342)
# T10 sequence: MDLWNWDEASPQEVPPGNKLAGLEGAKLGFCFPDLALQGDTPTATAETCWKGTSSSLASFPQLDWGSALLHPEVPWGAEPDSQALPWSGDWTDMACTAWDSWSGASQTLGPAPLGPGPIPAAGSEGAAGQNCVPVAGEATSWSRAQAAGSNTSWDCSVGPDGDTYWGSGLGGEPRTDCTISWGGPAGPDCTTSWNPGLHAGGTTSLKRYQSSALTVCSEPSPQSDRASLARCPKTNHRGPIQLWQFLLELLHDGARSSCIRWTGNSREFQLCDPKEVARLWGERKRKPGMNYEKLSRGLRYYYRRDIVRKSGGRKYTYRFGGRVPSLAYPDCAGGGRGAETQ
# In short: as §1
# [16] = target: T11, ELF3 (Homo sapiens, UniProt P78545 1-371)
# T11 sequence: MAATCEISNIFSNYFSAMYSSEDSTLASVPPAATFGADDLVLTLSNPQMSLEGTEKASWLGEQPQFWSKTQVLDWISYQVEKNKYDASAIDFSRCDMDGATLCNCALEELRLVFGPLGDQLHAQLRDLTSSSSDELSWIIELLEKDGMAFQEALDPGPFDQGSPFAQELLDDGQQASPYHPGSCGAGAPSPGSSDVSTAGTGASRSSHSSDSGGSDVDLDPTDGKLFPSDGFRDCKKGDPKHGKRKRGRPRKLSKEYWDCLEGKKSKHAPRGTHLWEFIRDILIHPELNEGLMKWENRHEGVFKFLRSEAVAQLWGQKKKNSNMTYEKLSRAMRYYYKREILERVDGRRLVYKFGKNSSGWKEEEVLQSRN
# In short: as §1
# [17] = target: ETV1 (Homo sapiens, UniProt P50549 1-477)
# In short: as §1
# Chain of ELF4 (Q99607 whole entry): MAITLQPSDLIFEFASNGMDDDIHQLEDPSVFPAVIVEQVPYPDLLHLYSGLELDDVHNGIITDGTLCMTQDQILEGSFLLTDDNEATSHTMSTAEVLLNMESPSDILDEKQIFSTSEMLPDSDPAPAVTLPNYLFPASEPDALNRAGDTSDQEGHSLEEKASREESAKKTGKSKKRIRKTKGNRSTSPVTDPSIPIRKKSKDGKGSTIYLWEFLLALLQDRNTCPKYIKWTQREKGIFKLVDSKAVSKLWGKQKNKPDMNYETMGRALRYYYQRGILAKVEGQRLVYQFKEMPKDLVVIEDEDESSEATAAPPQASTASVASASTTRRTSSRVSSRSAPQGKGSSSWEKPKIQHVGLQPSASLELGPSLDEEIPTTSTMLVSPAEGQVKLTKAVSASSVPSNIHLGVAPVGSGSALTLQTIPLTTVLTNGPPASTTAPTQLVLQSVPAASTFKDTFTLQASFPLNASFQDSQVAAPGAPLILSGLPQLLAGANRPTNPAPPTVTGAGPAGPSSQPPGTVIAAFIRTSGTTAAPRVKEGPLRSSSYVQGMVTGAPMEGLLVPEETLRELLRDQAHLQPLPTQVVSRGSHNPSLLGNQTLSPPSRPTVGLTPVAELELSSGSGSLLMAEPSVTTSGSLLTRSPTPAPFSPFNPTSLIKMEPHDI
# Chain of SPIB (Q01892 whole entry): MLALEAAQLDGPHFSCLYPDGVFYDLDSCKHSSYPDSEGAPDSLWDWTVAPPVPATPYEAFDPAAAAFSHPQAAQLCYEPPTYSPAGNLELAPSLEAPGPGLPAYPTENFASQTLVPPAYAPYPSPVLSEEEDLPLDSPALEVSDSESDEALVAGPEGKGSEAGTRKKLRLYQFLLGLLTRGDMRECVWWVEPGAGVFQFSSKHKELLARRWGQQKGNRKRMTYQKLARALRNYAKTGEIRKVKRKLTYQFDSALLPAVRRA
# Chain of ETV5 (P41161 whole entry): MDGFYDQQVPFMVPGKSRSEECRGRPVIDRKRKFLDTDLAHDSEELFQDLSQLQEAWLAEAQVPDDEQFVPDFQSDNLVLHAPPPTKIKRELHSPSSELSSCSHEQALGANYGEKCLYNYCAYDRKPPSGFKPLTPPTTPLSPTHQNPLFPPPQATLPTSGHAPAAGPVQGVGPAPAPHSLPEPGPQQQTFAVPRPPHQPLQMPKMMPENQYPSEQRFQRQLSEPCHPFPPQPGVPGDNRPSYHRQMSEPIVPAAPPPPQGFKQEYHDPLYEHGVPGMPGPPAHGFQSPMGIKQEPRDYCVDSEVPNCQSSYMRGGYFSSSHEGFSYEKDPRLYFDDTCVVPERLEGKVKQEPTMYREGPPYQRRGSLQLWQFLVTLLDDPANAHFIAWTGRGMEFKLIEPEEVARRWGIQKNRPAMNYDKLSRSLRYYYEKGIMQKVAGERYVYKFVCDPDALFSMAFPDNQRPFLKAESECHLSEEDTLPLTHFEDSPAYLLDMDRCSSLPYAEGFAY
# Chain of ELF1 (P32519 whole entry): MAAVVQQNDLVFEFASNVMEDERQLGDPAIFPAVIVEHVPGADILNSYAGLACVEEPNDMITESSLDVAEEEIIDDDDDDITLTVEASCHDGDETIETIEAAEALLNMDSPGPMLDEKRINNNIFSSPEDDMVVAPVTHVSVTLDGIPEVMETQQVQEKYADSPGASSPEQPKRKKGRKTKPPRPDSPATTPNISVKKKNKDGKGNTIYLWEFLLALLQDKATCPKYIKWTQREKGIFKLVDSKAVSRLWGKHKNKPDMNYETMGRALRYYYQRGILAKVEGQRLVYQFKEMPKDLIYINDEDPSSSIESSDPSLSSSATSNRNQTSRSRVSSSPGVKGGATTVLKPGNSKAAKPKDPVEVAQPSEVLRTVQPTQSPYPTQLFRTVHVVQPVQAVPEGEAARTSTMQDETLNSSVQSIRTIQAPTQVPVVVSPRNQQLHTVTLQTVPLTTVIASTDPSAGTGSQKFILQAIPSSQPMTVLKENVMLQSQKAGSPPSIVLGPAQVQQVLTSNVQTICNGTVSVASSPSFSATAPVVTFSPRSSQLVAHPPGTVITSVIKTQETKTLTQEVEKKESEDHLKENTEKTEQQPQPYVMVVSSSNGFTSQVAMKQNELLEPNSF
# Chain of ETV1 (P50549 whole entry): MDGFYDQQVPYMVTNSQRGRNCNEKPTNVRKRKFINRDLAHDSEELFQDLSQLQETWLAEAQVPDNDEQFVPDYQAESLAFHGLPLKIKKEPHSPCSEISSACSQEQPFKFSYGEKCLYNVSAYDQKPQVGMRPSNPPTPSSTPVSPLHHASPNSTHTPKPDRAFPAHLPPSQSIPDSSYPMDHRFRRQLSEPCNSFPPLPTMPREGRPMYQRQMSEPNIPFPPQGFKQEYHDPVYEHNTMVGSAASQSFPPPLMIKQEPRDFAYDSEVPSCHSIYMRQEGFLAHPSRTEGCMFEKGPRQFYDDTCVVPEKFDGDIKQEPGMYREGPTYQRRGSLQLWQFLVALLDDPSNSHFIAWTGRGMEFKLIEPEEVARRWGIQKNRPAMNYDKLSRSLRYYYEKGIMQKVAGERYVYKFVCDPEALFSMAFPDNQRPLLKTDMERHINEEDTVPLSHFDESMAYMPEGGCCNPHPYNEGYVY
Sequence,binding signal [1],binding signal [2],binding signal [3],binding signal [4],binding signal [5],binding signal [6],binding signal [7],binding signal [8],binding signal [9],binding signal [10],binding signal [11],binding signal [12],binding signal [13],binding signal [14],binding signal [15],binding signal [16],binding signal [17]
CCCCCG,"1.21 fold enrichment (6-mer frequency, TF over GST control)","1.09 fold enrichment (6-mer frequency, TF over GST control)","1.03 fold enrichment (6-mer frequency, TF over GST control)","1.18 fold enrichment (6-mer frequency, TF over GST control)","1.1 fold enrichment (6-mer frequency, TF over GST control)","1.1 fold enrichment (6-mer frequency, TF over GST control)","1.08 fold enrichment (6-mer frequency, TF over GST control)","1.09 fold enrichment (6-mer frequency, TF over GST control)","1.07 fold enrichment (6-mer frequency, TF over GST control)","1.2 fold enrichment (6-mer frequency, TF over GST control)","1.08 fold enrichment (6-mer frequency, TF over GST control)","1.14 fold enrichment (6-mer frequency, TF over GST control)","1.18 fold enrichment (6-mer frequency, TF over GST control)","1.16 fold enrichment (6-mer frequency, TF over GST control)","1.03 fold enrichment (6-mer frequency, TF over GST control)","1.22 fold enrichment (6-mer frequency, TF over GST control)","1.04 fold enrichment (6-mer frequency, TF over GST control)"
GCACCC,"1.21 fold enrichment (6-mer frequency, TF over GST control)","1.25 fold enrichment (6-mer frequency, TF over GST control)","1.25 fold enrichment (6-mer frequency, TF over GST control)","1.17 fold enrichment (6-mer frequency, TF over GST control)","1.16 fold enrichment (6-mer frequency, TF over GST control)","1.01 fold enrichment (6-mer frequency, TF over GST control)","1.18 fold enrichment (6-mer frequency, TF over GST control)","1.2 fold enrichment (6-mer frequency, TF over GST control)","1.14 fold enrichment (6-mer frequency, TF over GST control)","1.12 fold enrichment (6-mer frequency, TF over GST control)","1.11 fold enrichment (6-mer frequency, TF over GST control)","1.3 fold enrichment (6-mer frequency, TF over GST control)","1.22 fold enrichment (6-mer frequency, TF over GST control)","1.33 fold enrichment (6-mer frequency, TF over GST control)","1.28 fold enrichment (6-mer frequency, TF over GST control)","1.25 fold enrichment (6-mer frequency, TF over GST control)","1.15 fold enrichment (6-mer frequency, TF over GST control)"
